Compound activity (PubChem BioAssay)
FMDV antiviral = antivirals against foot and mouth disease virus | FMDV antiviral cell-based qHTS | Potency, µM (highest dose often 57.9 µM), usual class: inhibitors | 410,000 tested, 1.2% active | AID 1159524; calls by dose curve; tested in HEK293T cells; note: read-out not given here; nearly all actives have a fitted effect of over 45% in size
Tb PYK inh = T. brucei pyruvate kinase inhibition. Q57TT1. TbPYK enzyme, Kinase-Glo Plus ATP luminescence, 45 min. Potency, µM (series often up to 76.8 µM), usual class: inhibitors. 410,000 tested, 0.12% active. AID 624173; note: nearly all actives have a fitted effect of over 50% in size
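Glycolytic pyruvate kinase of T. brucei was incubated with substrate, test compound and 130 uM ADP for 45 minutes at room temperature. Luminescent Kinase-Glo Plus signal was measured after 10 minutes.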
Sm TGR inh = S. mansoni TGR enzyme inhibition. Q962Y6. purified TGR, DTNB reduction, TNB absorbance 405 nm. Potency, µM (series often up to 114 µM), actives largely listed as inhibitors. 360,000 tested, 3% active; note: nearly all actives have a fitted effect of over 60% in size
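Kinetic colorimetric format: TGR-catalysed, NADPH-driven DTNB reduction monitored via TNB absorbance. Enzyme dispensed at 20 nM; compound exposure 15 min at room temperature before reaction start.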
RE007 growth inh = less growth of the S. pombe RE007 Vpr strain; S. pombe RE007 Vpr strain, BacTiter-Glo ATP luminescence, 24 h; Potency, µM (doses to about 92.2 µM), hits mostly inhibitors; 360,000 tested, 0.21% active; AID 651644; active = well fitted falling curve with a large enough effect; inconclusive = small, poorly fitted or top-dose-only effect; inactive = no such curve, though single readings can be large or run the other way; note: nearly all actives have a fitted effect of over 50% in size
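Fission yeast RE007 carrying one integrated HIV-1 vpr copy, seeded at OD 0.01 in PMG+AL medium with 23 nL pinned compound. Grown 24 h at 30 degrees; viability read by BacTiter-Glo luminescence after 5 min.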
A number is an active result; – = inactive; ? = inconclusive; · = not tested or not shown. Sampled rows, rich in hits. Any-hit rate of the full collection: about 3.7%. Unless noted, calls come from the whole dose curve; as a rule, active = well fitted curve in the direction sought with a large enough effect; inconclusive = small, poorly fitted or top-dose-only effect, or another doubt; inactive = no such curve, though single readings can be large; an effect the other way counts as inactive or inconclusive.

SMILES	FMDV antiviral	Tb PYK inh	Sm TGR inh	RE007 growth inh
C[N+]1(C)CCC(=C2c3ccccc3CC(=O)c3sccc32)CC1	–	–	28µM	–
Cc1ccccc1-c1nc(CS(=O)CC(=O)NC(C)CCc2ccccc2)c(C)o1 (stereo not drawn)	–	–	0.14µM	–
CCn1cc(C(=O)Nc2ccccc2)c(=O)c2ccc(C)nc21	·	·	–	·
CCCCN(C)CCn1c(=S)[nH]c2cc(OCC)c(OCC)cc2c1=O	–	–	–	–
C=CCOC(=O)C1=C(C)Nc2ncnn2C1c1cc(Br)ccc1F (stereo not drawn)	13µM	–	–	–
CCC(C)[C@H](N)c1nnc(SCc2ccc(Cl)c(Cl)c2)o1 (stereo partly drawn)	–	–	–	·
Cc1ccccc1N=CC1=C(O)c2ccccc2C1=O	8.9µM	?	·	?
Cc1[nH]c2ccccc2c1NC(=O)CN1CCN(c2cccc(C(F)(F)F)c2)CC1	–	–	–	–
COc1ccc(-c2nc(S(=O)(=O)c3ccc(Cl)cc3)c(N3CCCCCC3)o2)cc1	–	–	22.4µM	·
Cc1c(C(=O)NCC2CCCN(C)C2)cnn1-c1ncc2c(n1)-c1ccccc1CCC2 (stereo not drawn)	–	·	·	·
O=C(OCC(=O)N1c2ccccc2Sc2ccccc21)C1CC(=O)N(Cc2ccco2)C1 (stereo not drawn)	–	–	28µM	–
OCCN1CCN(Cc2ccc3c(c2)CN(Cc2cc4ccccc4o2)CCO3)CC1	–	·	·	·
COC(=O)c1c(C)oc(C)c1S(=O)(=O)Nc1ccccc1	–	–	–	–
COc1ccc(Oc2c(C(F)(F)F)oc3c(CN4CCCC(C)C4)c(O)ccc3c2=O)cc1 (stereo not drawn)	–	–	–	·
Cn1c(=O)c2ccccc2n2c(CCl)nnc12	–	–	32µM	–
O=C(N/N=C/c1cc(Br)c(Br)o1)c1cccnc1	–	–	28.2µM	–
CCOC(=O)c1scc(-c2ccccc2)c1S(=O)(=O)Nc1ccccc1OC	–	–	–	·
CCC(C)NC(=O)c1sc2nc(C)c(C(=O)Nc3ccc(C)cc3C)c(-c3ccccc3Cl)c2c1N (stereo not drawn)	–	–	–	·
COC(=O)c1c(C)oc(C)c1S(=O)(=O)N1CCCC1	–	–	50µM	–
O=C(COC(=O)C1CC(=O)N(Cc2ccco2)C1)Nc1ccccc1[N+](=O)[O-] (stereo not drawn)	–	–	–	–
O=C1c2cccc3cccc(c23)C(=O)N1c1nccs1	–	–	–	–
Cc1ccccc1OCCCCn1c(-c2ccc(Cl)cc2)nc2ccccc2c1=O	–	–	–	·
O=[N+]([O-])c1ccc(/C=C/C2=NN(c3ccccc3)C(c3ccco3)C2)o1 (stereo not drawn)	–	–	40µM	–
Cc1ccc(S(=O)(=O)NCC2CCCO2)cc1 (stereo not drawn)	–	–	–	–
O=C(COC(=O)/C=C/c1ccco1)NCc1ccc2c(c1)OCO2	–	–	35µM	–
SMILES	FMDV antiviral	Tb PYK inh	Sm TGR inh	RE007 growth inh
C1=CC2=NC34CCCCC3CC3=C(CCCC3)N4C2=CC1=NC1CCCCC1 (stereo not drawn)	28µM	–	·	–
Cc1cc2cc(C(c3nnnn3Cc3ccco3)N3CCCCC3)c(=O)[nH]c2cc1C (stereo not drawn)	·	–	40µM	–
COc1cc(CN2CCC3(CCC(CNC(=O)c4ccco4)O3)CC2)ccc1O (stereo not drawn)	–	·	·	·
Cc1nc(N)sc1C(=O)N1N=N1	–	–	2.5µM	–
COc1ccc(-n2c(O)c(/C=C3\C=Nc4ccc(Br)cc43)c(=O)[nH]c2=O)cc1	16µM	–	?	–
CCOc1ccc(C(=O)NN2C(=O)C3C4C=CC(O4)C3C2=O)cc1 (stereo not drawn)	–	–	22µM	–
CN(C)S(=O)(=O)c1ccc(C(=O)OCC(=O)NCc2ccco2)cc1	–	–	35.5µM	–
COC(=O)c1cc(NC(=O)CC2C(=O)OCCN2Cc2ccccc2)cc(C(=O)OC)c1 (stereo not drawn)	–	–	–	·
Cc1cccnc1NCc1ccc(O)c2ncccc12	–	–	0.28µM	–
O=c1[nH]c(=O)n(Cc2ccccc2)c(O)c1C=Nc1ccc(CN2CCOCC2)cc1	?	–	35µM	–
COc1ccc(C(=O)O/N=C(\C)c2nccs2)cc1	–	?	–	–
Cc1cnc(-n2ncc(C(=O)NC(C)(C)CO)c2-c2cccs2)nc1-c1ccc(F)cc1	–	·	·	·
Cc1ccc(Cn2c(C)c(CNCC(C)c3ccccc3)c(C(=O)O)c2C)cc1 (stereo not drawn)	–	–	–	·
COP(=S)(OC)Oc1ccc([N+](=O)[O-])cc1	22µM	·	·	·
COc1ccc(C(=O)NC(=S)Nc2ccc(N3CCOCC3)cc2)cc1Cl	–	–	20µM	–
O=C1/C(=C/c2ccc(O)cc2)COc2ccccc21	–	?	?	?
O=C(NCc1cccc(Cl)c1)c1cc(COc2ccc3ncccc3c2)on1	16µM	–	–	?
CC(=O)c1cccc(OCC(=O)c2cc(C)n(-c3cc(C)on3)c2C)c1	22µM	–	–	–
CC(=O)OC1C(O)C2=C3C4(C)C1C(C)(C)C(=O)CC4C3(O)C(OC(C)=O)C1(CC1C)C2=O (stereo not drawn)	22µM	–	·	–
CCN(CC)c1ccc(NC(=O)C2COc3ccc(OC)cc3C2)c(C)c1 (stereo not drawn)	?	–	–	·
Oc1cc(-c2nc3ccccc3s2)cc2c1OCCN(Cc1cccn1-c1ccccn1)C2	–	·	·	·
O=C(NCCc1cccnc1)c1cnn(-c2ncc3c(n2)-c2ccccc2CC3)c1C1CC1	–	·	·	·
N=C1CCC(=N)c2c1c(O)c1ccccc1c2O	–	?	4.5µM	?
COc1ccc(CN(C(=O)/C=C/c2ccco2)C2CCS(=O)(=O)C2)cc1OC (stereo not drawn)	–	–	3.5µM	–
Cc1c(CC(=O)NCCc2ccc(Cl)cc2)c(=O)oc2c(C)c3occ(C(C)(C)C)c3cc12	–	–	–	·
SMILES	FMDV antiviral	Tb PYK inh	Sm TGR inh	RE007 growth inh
CCN1C(=O)C2(C(C(=O)c3ccc(C)o3)=C(O)C(=O)N2CCCN(C)C)c2ccccc21 (stereo not drawn)	–	–	32µM	–
CCSc1nnc2c(n1)OC(c1ccc(OC)cc1OC)N(C(C)=O)c1ccccc1-2 (stereo not drawn)	–	–	–	·
Cc1ccc(C(=O)NC(=S)NCC2CCCO2)cc1Br (stereo not drawn)	–	–	56.2µM	?
Cc1c(C(=O)N(C)CC2CCCN(C)C2)cnn1-c1nccc(-c2ccco2)n1 (stereo not drawn)	–	·	·	·
COc1cccc(CN(C(=O)c2ccco2)C2CCS(=O)(=O)C2)c1 (stereo not drawn)	–	–	–	–
Clc1ccc(/C=C/c2nc3ccccc3[nH]2)cc1	–	?	25µM	?
